Test results taken from article PMC4336329 (PLoS ONE, 2015).
The campaign covered roughly 310,000 compounds. About 14,000 (4.5%) showed an effect of 50% or more. The effect is printed as a negative number. The entries come from a sample that favours strong results as a whole.

molecular target: human ether-à-go-go-related gene (hERG) potassium channel (human, UniProt Q12809); assay: primary screen, population patch clamp on CHO cells stably expressing hERG; higher = less effect of the substance
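Also: peak tail current of the secondary pulse compared with the same well before compound.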

human ether-à-go-go-related gene (hERG) potassium channel, sequence (Q12809 whole entry, looked up): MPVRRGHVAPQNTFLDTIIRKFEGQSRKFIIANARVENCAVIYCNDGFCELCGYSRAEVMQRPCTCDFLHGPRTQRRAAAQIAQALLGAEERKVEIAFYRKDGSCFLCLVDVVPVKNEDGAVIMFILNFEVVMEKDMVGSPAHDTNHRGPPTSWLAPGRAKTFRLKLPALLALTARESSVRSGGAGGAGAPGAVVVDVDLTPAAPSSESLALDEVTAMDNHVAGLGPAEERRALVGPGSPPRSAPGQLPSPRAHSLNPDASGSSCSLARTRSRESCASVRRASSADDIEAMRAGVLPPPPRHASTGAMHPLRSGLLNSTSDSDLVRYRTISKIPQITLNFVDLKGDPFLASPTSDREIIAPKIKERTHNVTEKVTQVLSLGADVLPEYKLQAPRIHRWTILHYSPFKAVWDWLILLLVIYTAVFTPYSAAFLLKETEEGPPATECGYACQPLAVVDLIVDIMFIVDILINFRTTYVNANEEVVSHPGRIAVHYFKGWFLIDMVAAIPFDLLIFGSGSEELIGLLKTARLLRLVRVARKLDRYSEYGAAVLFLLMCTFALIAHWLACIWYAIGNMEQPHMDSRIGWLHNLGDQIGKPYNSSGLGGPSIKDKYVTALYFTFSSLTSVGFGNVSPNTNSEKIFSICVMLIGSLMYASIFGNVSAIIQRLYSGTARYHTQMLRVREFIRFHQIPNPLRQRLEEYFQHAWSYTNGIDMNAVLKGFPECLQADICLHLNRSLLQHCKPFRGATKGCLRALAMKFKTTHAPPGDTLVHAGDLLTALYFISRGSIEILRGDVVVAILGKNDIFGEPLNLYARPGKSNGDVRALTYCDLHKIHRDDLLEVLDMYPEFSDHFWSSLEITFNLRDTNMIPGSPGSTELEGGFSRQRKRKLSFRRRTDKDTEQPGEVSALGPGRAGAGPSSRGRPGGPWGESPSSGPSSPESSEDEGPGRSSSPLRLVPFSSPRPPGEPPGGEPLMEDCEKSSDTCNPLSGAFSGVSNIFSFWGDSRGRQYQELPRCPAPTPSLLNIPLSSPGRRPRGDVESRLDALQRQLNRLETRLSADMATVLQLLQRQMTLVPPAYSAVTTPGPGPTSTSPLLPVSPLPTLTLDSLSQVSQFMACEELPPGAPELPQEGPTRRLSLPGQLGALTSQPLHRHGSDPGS

| Structure (SMILES) | hERG current change (%, negative = inhibition) at 10uM |
| --- | --- |
| S=C(NCc1ccco1)Nc1ccccc1Cl | -52% |
| OCCC1CN(Cc2nc(-c3ccccc3)cs2)CCN1C1CCCC1 (stereo not drawn) | -66.4% |
| COc1cccc2sc(N(CCCN(C)C)C(=O)COc3ccc(Cl)cc3)nc12.Cl | -80.2% |
| COc1ccc(OCC(=O)N2CCN(c3cccc(C(F)(F)F)c3)CC2)cc1 | -42.6% |
| O=C(NCCOc1ccccc1)c1cc(C(=O)NCCOc2ccccc2)cc([N+](=O)[O-])c1 | -15.2% |
| C=CCn1c(SCC(=O)Nc2ccc(O)cc2)nc2sc(CC)cc2c1=O | -62.5% |
| Clc1ccc2oc(-c3ccccn3)nc2c1 | -0.352% |
| CC1CCN(CCc2nc3cc(NS(=O)(=O)c4ccc(F)cc4)ccc3n2C)CC1 | -70.8% |
| Cc1ccc(C(=O)N2CCC(C(=O)NCc3ccco3)CC2)cc1 | -11.3% |
| CCCn1ncc(CN2CCC(n3nccc3NC(=O)CCc3ccccc3)CC2)c1C | -26.2% |
| COc1cc(OC)cc(-n2nnnc2SCC(=O)N2CCCC2)c1 | -30.2% |
| CCn1c(=O)c2ccccc2n(Cc2cccc(C)c2)c1=O | 3.93% |
| Cc1c(NS(=O)(=O)c2cc(C(=O)NCc3ccco3)cc(Cl)c2Cl)c(=O)n(-c2ccccc2)n1C | -39.5% |
| Cc1ccc2nc3c(cc(C(=O)NCCCn4ccnc4)n3C)c(=O)n2c1 | -34.1% |
| COc1cc2c3c(c1OC)C1(C=CC(=NO)C=C1)CC3N(C(C)=O)CC2 (stereo not drawn) | 13.8% |
| Cc1nnc(SCC(=O)NC2CC2)n1CCc1ccccc1 | 13% |
| CCCCCCn1c(SCC(=O)c2ccccc2)nc2c1c(=O)[nH]c(=O)n2C | -26% |
| C=CCNC(=O)NC(=S)c1ccccc1 | -4.57% |
| Cc1cccc(NC(=O)c2ccccc2NC(=O)c2ccccc2)n1 | -0.693% |
| Cc1ccc(-c2nc3c(=O)n(C)c4ccccc4c3o2)cc1 | 22.3% |

| Structure (SMILES) | hERG current change (%, negative = inhibition) at 10uM |
| --- | --- |
| O=S(=O)(c1ccccc1)N(CC(O)Cn1c2ccccc2c2ccccc21)c1ccccc1 (stereo not drawn) | 14.9% |
| COc1cccc(NC(=O)CN2CCN(CC(=O)Nc3ccccc3Cl)CC2)c1 | -61% |
| NS(=O)(=O)c1ccc(CNC(=O)CSc2ccccc2)cc1 | 14.5% |
| Cc1ccc(OCC(=O)Nc2oc(-c3ccccc3)c(-c3ccccc3)c2C#N)cc1 | 17.7% |
| CC(=O)n1cc([C@H]2C=C(C(=O)Nc3ccccc3)O[C@@H](OCCCCO)C2)c2ccccc21 | -25% |
| O=C(NCCNc1ccc(Cl)cc1[N+](=O)[O-])c1cccnc1 | -29.4% |
| CCC(C)n1c(-c2cccc(S(=O)(=O)N(CC)CC)c2)n[nH]c1=S (stereo not drawn) | 26.6% |
| Cc1cc(Cl)ccc1OCC(=O)N1C(C)CCCC1C (stereo not drawn) | -6.46% |
| COc1ccc(CNC(=O)COC(=O)CC(NC(N)=O)c2ccc(Cl)cc2)cc1OC (stereo not drawn) | 1.27% |
| CSc1ncc(CN2CCCC(C(=O)c3ccc(C(C)(C)C)cc3)C2)cn1 (stereo not drawn) | -31.9% |
| COc1ccccc1N1CCN(C(=O)CCCC2=NS(=O)(=O)c3ccccc3N2)CC1 | 2.62% |
| CC(=O)N1CCN(C(=S)c2cccc([N+](=O)[O-])c2)CC1 | 8.96% |
| O=C(CC12CC3CC(CC(C3)C1)C2)N1CCOCC1 | -1.47% |
| Cn1c(CN2CCOCC2)nc2cc(NC(=O)c3ccc(F)cc3)ccc21 | -12.5% |
| CCOC(=O)C1CCN(C(=O)c2ccc(OCC)c(OCC)c2)CC1 | -79.4% |
| COc1nc(Nc2ccccc2)nc(OC)n1 | 5.84% |
| CCOC(=O)c1oc2ccccc2c1COC(=O)C(C)NC(=O)c1ccco1 (stereo not drawn) | -16.5% |
| CN(C)S(=O)(=O)c1ccc(NC(=O)COc2ncnc3sccc23)cc1 | 15.7% |
| COc1ccc(CN(C2CCCC2)S(=O)(=O)c2ccc(-n3cnnn3)c(OC)c2)cc1OC | -28.1% |
| COc1cccc(OCC(O)CN2CC(C)CC(C)C2)c1.Cl (stereo not drawn) | -13.5% |

| Structure (SMILES) | hERG current change (%, negative = inhibition) at 10uM |
| --- | --- |
| CCn1ccnc1CN1CCCC(C(=O)c2cc(Cl)ccc2OC)C1 (stereo not drawn) | -73.3% |
| Cc1cccc(CN2CCC(n3nccc3NC(=O)c3ccccc3C)CC2)n1 | -19.9% |
| CN(CCO)c1nc(N)c2c(N)nc3c(c2c1C#N)CC(=O)N3Cc1cccs1 | -29.6% |
| Cc1cc(C)c2c(n1)nn1c(N3CCN(c4ccccc4)CC3)cc(C)nc21 | 4.66% |
| CC(=O)NC(CC(=O)O)c1ccc(F)cc1 (stereo not drawn) | 0.22% |
| Cc1ccc2c(c1)C1CN(C)CCC1N2S(=O)(=O)c1ccc(Oc2ccc([N+](=O)[O-])cc2)cc1 (stereo not drawn) | -21.3% |
| CC1CCN(c2nc3ccc(C(=O)O)cc3s2)CC1 | 22.8% |
| CC1(C)CC(=O)C=C(Nc2ccc(OCC(F)(F)C(F)F)cc2)C1 | -65.7% |
| CCCCn1c(O)c(C(C)=NCCN2CCCCC2)c(=O)[nH]c1=O | -21.7% |
| C/C(=N\NC(=O)C1CC1)c1ccc(N2CCOCC2)cc1 | -0.403% |
| O=C(Cn1ncc2c(=O)oc3ccccc3c21)NCCc1ccsc1 | -54.2% |
| COc1ccc(-c2cnnc(N/N=C/C(C)=C/c3ccccc3)n2)cc1 | -9.57% |
| CCc1ccc(Nc2nc(N3CCOCC3)nc(N3CCOCC3)n2)cc1.Cl | 8.6% |
| Cc1csc(NC(=O)c2ccc3c(=O)n4c(nc3c2)CCCCC4)n1 | -80.3% |
| CC(C)CC(=O)Nc1nnc(SCC(=O)NCc2ccc3c(c2)OCO3)s1 | 17.7% |
| CC(Nc1cc(C)cc(C)c1)=[N+](C)CCNS(=O)(=O)c1ccc(Cl)cc1.[I-] | -48.5% |
| O=C(Nc1cc(F)ccc1F)c1cccc(-n2cnnn2)c1 | -18.3% |
| CCOC(=O)C1CCN(Cc2cccc(OCc3ccccc3)c2)CC1.O=C(O)C(=O)O | -43.2% |
| O=C(O)CN1CCc2ccccc2C1 | 21.3% |
| O=C(CSc1ccc2nnc(-c3ccccc3)n2n1)N1CCCc2ccccc21 | -62.7% |
